This is one part of a sample in which the strongest signals are shown more often than they occur.
What was measured:
Experiment in all cases: glycan array binding signal (z-score within array); higher = stronger binding
Settings in all cases: glycan notation: IUPAC condensed, linker removed
[1] = biological target: Neu5Ac(a2-3)Gal(b1-3)[Neu5Ac(a2-6)]GalNAc
Outline: (§1)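 Columns mapping to the same glycan were averaged after glycan names were converted to IUPAC-condensed notation. The data come from 3228 arrays in the Consortium for Functional Glycomics database, limited to those with an available protein sequence. Binding is reported as a within-array Z-score averaged across arrays of one protein sequence and across linkers.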

[2] = biological target: Neu5Ac(a2-3)Gal(b1-4)GlcNAc(b1-2)Man(a1-3)[Neu5Ac(a2-3)Gal(b1-4)GlcNAc(b1-2)Man(a1-6)]Man(b1-4)GlcNAc(b1-4)GlcNAc
Outline: as §1

[3] = biological target: Neu5Ac(a2-3)Gal(b1-4)GlcNAc(b1-3)Gal
Outline: as §1

[4] = biological target: Neu5Ac(a2-3)Gal(b1-4)[Fuc(a1-3)]GlcNAc
Outline: as §1

[5] = biological target: Neu5Ac(a2-3)Gal(b1-4)[Fuc(a1-3)]GlcNAc(b1-3)Gal(b1-4)[Fuc(a1-3)]GlcNAc(b1-3)Gal(b1-4)[Fuc(a1-3)]GlcNAc
Outline: as §1

[6] = biological target: Neu5Ac(a2-6)Gal(b1-4)GlcNAc(b1-2)Man(a1-3)[GlcNAc(b1-2)Man(a1-6)]Man(b1-4)GlcNAc(b1-4)GlcNAc
Outline: as §1

[7] = biological target: Neu5Ac(a2-6)Gal(b1-4)GlcNAc(b1-2)Man(a1-3)[Neu5Ac(a2-3)Gal(b1-4)GlcNAc(b1-2)Man(a1-6)]Man(b1-4)GlcNAc(b1-4)GlcNAc
Outline: as §1

[8] = biological target: Neu5Ac(a2-6)Gal(b1-4)GlcNAc(b1-2)Man(a1-6)[GlcNAc(b1-2)Man(a1-3)]Man(b1-4)GlcNAc(b1-4)GlcNAc
Outline: as §1

[9] = biological target: Neu5Ac(a2-6)Gal(b1-4)GlcNAc(b1-2)[Neu5Ac(a2-6)Gal(b1-4)GlcNAc(b1-4)]Man(a1-3)[GlcNAc(b1-4)][Neu5Ac(a2-6)Gal(b1-4)GlcNAc(b1-2)[Neu5Ac(a2-6)Gal(b1-4)GlcNAc(b1-6)]Man(a1-6)]Man(b1-4)GlcNAc(b1-4)GlcNAc
Outline: as §1

[10] = biological target: Neu5Ac(a2-6)Gal(b1-4)GlcNAc(b1-2)[Neu5Ac(a2-6)Gal(b1-4)GlcNAc(b1-6)]Man(a1-6)[Neu5Ac(a2-6)Gal(b1-4)GlcNAc(b1-2)Man(a1-3)][GlcNAc(b1-4)]Man(b1-4)GlcNAc(b1-4)GlcNAc
Outline: as §1

[11] = biological target: Neu5Ac(a2-6)Gal(b1-4)GlcNAc(b1-3)Gal(b1-4)[Fuc(a1-3)]GlcNAc(b1-3)Gal(b1-4)[Fuc(a1-3)]GlcNAc
Outline: as §1

[12] = biological target: Neu5Ac(a2-6)Gal(b1-4)GlcNAc(b1-6)GalNAc
Outline: as §1

[13] = biological target: Neu5Ac(a2-6)Gal(b1-4)GlcNAc(b1-6)[Gal(b1-3)GlcNAc(b1-3)]Gal(b1-4)Glc
Outline: as §1

[14] = biological target: Neu5Gc(a2-8)Neu5Ac(a2-3)Gal(b1-4)GlcNAc
Outline: as §1

B1: Endo180d1-D4 (Homo sapiens), Q9UBG0 (protein)
chain: MGPGRPAPAPWPRHLLRCVLLLGCLHLGRPGAPGDAALPEPNVFLIFSHGLQGCLEAQGGQVRVTPACNTSLPAQRWKWVSRNRLFNLGTMQCLGTGWPGTNTTASLGMYECDREALNLRWHCRTLGDQLSLLLGARTSNISKPGTLERGDQTRSGQWRIYGSEEDLCALPYHEVYTIQGNSHGKPCTIPFKYDNQWFHGCTSTGREDGHLWCATTQDYGKDERWGFCPIKSNDCETFWDKDQLTDSCYQFNFQSTLSWREAWASCEQQGADLLSITEIHEQTYINGLLTGYSSTLWIGLNDLDTSGGWQWSDNSPLKYLNWESDQPDNPSEENCGVIRTESSGGWQNRDCSIALPYVCKKKPNATAEPTPPDRWANVKVECEPSWQPFQGHCYRLQAEKRSWQESKKACLRGGGDLVSIHSMAELEFITKQIKQEVEELWIGLNDLKLQMNFEWSDGSLVSFTHWHPFEPNNFRDSLEDCVTIWGPEGRWNDSPCNQSLPSICKKAGQLSQGAAEEDHGCRKGWTWHSPSCYWLGEDQVTYSEARRLCTDHGSQLVTITNRFEQAFVSSLIYNWEGEYFWTALQDLNSTGSFFWLSGDEVMYTHWNRDQPGYSRGGCVALATGSAMGLWEVKNCTSFRARYICRQSLGTPVTPELPGPDPTPSLTGSCPQGWASDTKLRYCYKVFSSERLQDKKSWVQAQGACQELGAQLLSLASYEEEHFVANMLNKIFGESEPEIHEQHWFWIGLNRRDPRGGQSWRWSDGVGFSYHNFDRSRHDDDDIRGCAVLDLASLQWVAMQCDTQLDWICKIPRGTDVREPDDSPQGRREWLRFQEAEYKFFEHHSTWAQAQRICTWFQAELTSVHSQAELDFLSHNLQKFSRAQEQHWWIGLHTSESDGRFRWTDGSIINFISWAPGKPRPVGKDKKCVYMTASREDWGDQRCLTALPYICKRSNVTKETQPPDLPTTALGGCPSDWIQFLNKCFQVQGQEPQSRVKWSEAQFSCEQQEAQLVTITNPLEQAFITASLPNVTFDLWIGLHASQRDFQWVEQEPLMYANWAPGEPSGPSPAPSGNKPTSCAVVLHSPSAHFTGRWDDRSCTEETHGFICQKGTDPSLSPSPAALPPAPGTELSYLNGTFRLLQKPLRWHDALLLCESHNASLAYVPDPYTQAFLTQAARGLRTPLWIGLAGEEGSRRYSWVSEEPLNYVGWQDGEPQQPGGCTYVDVDGAWRTTSCDTKLQGAVCGVSSGPPPPRRISYHGSCPQGLADSAWIPFREHCYSFHMELLLGHKEARQRCQRAGGAVLSILDEMENVFVWEHLQSYEGQSRGAWLGMNFNPKGGTLVWQDNTAVNYSNWGPPGLGPSMLSHNSCYWIQSNSGLWRPGACTNITMGVVCKLPRAEQSSFSPSALPENPAALVVVLMAVLLLLALLTAALILYRRRQSIERGAFEGARYSRSSSSPTEATEKNILVSDMEMNEQQE
glycan array binding signal (z-score) [1]: -0.517
glycan array binding signal (z-score) [2]: -0.688
glycan array binding signal (z-score) [3]: 0.249
glycan array binding signal (z-score) [4]: -0.083
glycan array binding signal (z-score) [5]: -0.132
glycan array binding signal (z-score) [6]: 3.38
glycan array binding signal (z-score) [7]: 0.363
glycan array binding signal (z-score) [8]: -0.485
glycan array binding signal (z-score) [9]: -0.277
glycan array binding signal (z-score) [10]: 2.92
glycan array binding signal (z-score) [11]: 2.78
glycan array binding signal (z-score) [12]: 0.474
glycan array binding signal (z-score) [13]: -0.046
glycan array binding signal (z-score) [14]: -0.032
